Assay outcomes (PubChem)
Sfp PPTase inh = blocks B. subtilis Sfp PPTase activity | Q9F4F7 | actives 3.5% (n = 310,000) | AID 1490 | Biochemical Sfp PPTase activity, qHTS | Potency, µM, hits mostly inhibitors;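 also: the enzyme is Sfp with the accession as filed and its product quenches rhodamine fluorescence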
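After 15 min at room temperature with compound, 15 nM Sfp received 5 uM rhodamine-CoA plus 12.5 uM BHQ-2-ybbR (50 mM Hepes pH 7.6, 10 mM MgCl2). Rate came from the fluorescence difference over 30 min, ex 525/em 598 nm.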
BAZ2B inh = BAZ2B (human) inhibition; Q9UIF8; AID 504333; actives 4.4% (n = 360,000); AlphaScreen BAZ2B-H3K14Ac peptide displacement; Potency, µM (top dose mostly 114 µM), usual class: inhibitors; also: nearly all actives have a fitted effect of over 60% in size
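AlphaScreen displacement: compounds (up to 110uM) incubated 30 min at room temperature with a preformed 50 nM BAZ2B/50 nM biotinylated H3K14Ac peptide complex in PBS pH 7.4 with Tween-20. Donor and acceptor beads at 10 ug/mL final added, 20 min light-protected before reading.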
JMJD2A Tudor inh = inhibitors of human JMJD2A Tudor domain. AID 504339. AlphaScreen JMJD2A-Tudor / H3K4me3 peptide binding. Potency, µM (highest dose often 114 µM), hits mostly inhibitors. O75164. actives 4.4% (n = 390,000); also: nearly all actives have a fitted effect of over 50% in size
Target sequence (O75164 whole entry, looked up, the tested form may be a part): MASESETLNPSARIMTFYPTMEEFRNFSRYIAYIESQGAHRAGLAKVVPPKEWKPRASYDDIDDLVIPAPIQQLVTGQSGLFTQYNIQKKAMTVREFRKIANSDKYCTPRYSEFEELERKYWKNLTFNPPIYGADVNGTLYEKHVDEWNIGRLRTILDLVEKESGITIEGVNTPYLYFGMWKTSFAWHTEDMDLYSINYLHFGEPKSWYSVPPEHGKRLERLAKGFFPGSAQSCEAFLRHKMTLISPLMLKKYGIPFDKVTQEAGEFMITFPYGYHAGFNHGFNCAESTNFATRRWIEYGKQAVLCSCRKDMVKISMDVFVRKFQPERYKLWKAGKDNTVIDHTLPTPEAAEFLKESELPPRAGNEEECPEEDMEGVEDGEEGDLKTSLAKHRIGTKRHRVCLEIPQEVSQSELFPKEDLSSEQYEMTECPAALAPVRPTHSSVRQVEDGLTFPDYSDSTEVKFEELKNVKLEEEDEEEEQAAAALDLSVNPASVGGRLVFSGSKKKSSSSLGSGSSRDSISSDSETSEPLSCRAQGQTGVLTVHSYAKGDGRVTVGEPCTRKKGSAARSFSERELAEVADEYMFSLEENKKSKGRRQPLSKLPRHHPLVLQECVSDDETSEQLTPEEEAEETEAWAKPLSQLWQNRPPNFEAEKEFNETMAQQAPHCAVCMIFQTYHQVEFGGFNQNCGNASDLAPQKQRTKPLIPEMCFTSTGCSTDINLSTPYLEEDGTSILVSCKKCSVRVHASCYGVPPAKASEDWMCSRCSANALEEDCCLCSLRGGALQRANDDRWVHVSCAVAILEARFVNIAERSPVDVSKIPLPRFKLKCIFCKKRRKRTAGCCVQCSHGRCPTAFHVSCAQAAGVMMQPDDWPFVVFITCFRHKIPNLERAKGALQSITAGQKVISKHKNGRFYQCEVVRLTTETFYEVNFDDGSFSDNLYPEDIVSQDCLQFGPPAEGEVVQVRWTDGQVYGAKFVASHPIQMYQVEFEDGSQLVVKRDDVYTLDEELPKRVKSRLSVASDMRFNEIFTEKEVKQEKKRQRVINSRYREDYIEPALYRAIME
HP1b binding inh = inhibitors of HP1-beta chromodomain binding to methylated histone tails | AlphaScreen HP1-beta / biotin-H3K9me3 peptide binding | actives 0.56% (n = 390,000) | Potency, µM (doses to about 114 µM), usual class: inhibitors | P83916; also: nearly all actives have a fitted effect of over 70% in size
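Compound inhibition of the preformed complex between 50 nM HP1-beta and 50 nM biotinylated H3K9me3 peptide was read by AlphaScreen. Buffer was PBS pH 7.4 with 0.01% Tween-20. Incubations ran 30 min at room temperature, with 10 ug/mL donor/acceptor beads.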
G9a block = blocks human histone lysine methyltransferase G9a; actives 8.8% (n = 350,000); Potency, µM (highest dose often 102 µM), actives largely listed as inhibitors; G9a H3K9 monomethylation, AlphaScreen, 2 h; AID 504332; Q96KQ7; also: nearly all actives have a fitted effect of over 75% in size
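Compounds were preincubated with 20 nM G9a for 15 min, after which biotinylated H3K9 peptide (500 nM) and SAM (20 uM) started a 2 h room-temperature reaction. Monomethylated product was quantified by antibody-based AlphaScreen chemiluminescence.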
Numbers stand for hits; 0 = inactive; ? = inconclusive; - = no result shown; ! = not active in a repeat; [ ] = remark or other dose. An excerpt weighted towards active compounds, which were near 12% of everything screened. Calls follow the shape of the dose curve; as a rule, active = well fitted curve in the direction sought with a large enough effect; inconclusive = small, poorly fitted or top-dose-only effect, or another doubt; inactive = no such curve, though single readings can be large; an effect the other way counts as inactive or inconclusive.

SMILES	Sfp PPTase inh	BAZ2B inh	JMJD2A Tudor inh	HP1b binding inh	G9a block
CC1CCN(S(=O)(=O)c2ccc(Cl)cc2)CC1	0	0	0	0	0
Cc1oc(-c2ccccc2F)nc1CS(=O)(=O)CC(=O)N1CCN(Cc2ccccc2)CC1	0	0	0	0	50.1µM
Clc1ccc(OCCCNCc2ccccc2)c(Br)c1	?	?	10µM	0	12.6µM
CCSc1ccccc1C(=O)Nc1cc(OC)c(OC)c(OC)c1	16µM	0	0	0	3.5µM
Cc1ccc(NS(=O)(=O)c2ccc3[nH]c4c(c3c2)CCCCCC4)cc1C	-	0	?	0	?
Oc1ccc(CCc2n[nH]c(=S)n2-c2ccc(F)cc2)cc1	0	0	25µM	0	6.3µM
CCCCCC(=O)Nc1c(-c2cccs2)c(=O)c2ccccc2n1C	0	0	0	0	0
CCOc1ccc2nc(NCCNC(=O)C(C)C)c(C)cc2c1	0	0	0	0	0
Cc1nc2ccc(Cl)cc2nc(C)/c1=N\O	0	0	0	0	28.2µM
CCOc1ccc(CNC(=O)Cn2ncc3c(=O)oc4ccc(C)cc4c32)cc1	-	0	0	0	0
O=C(NN1CCOCC1)c1ccc(Cl)cc1Cl	-	-	0	0	-
CCOC(=O)c1c(NC(=O)c2cc3nc(-c4ccccc4)cc(C(F)(F)F)n3n2)sc2c1CCC(C)C2 (stereo unspecified)	-	0	0	0	0
CC(C)NC(=S)N(C)C1(c2ccccc2Cl)CCCCC1=O (stereo unspecified)	0	0	0	0	0
Cc1n[nH]c(=O)c2c(NC(=O)CSc3ncccn3)oc(C)c12	-	0	0	0	50µM
NNC(=O)C1CCCN1S(=O)(=O)c1ccc(Cl)cc1 (stereo unspecified)	0	0	0	0	0
O=C(COC(=O)c1cncc(Br)c1)Nc1nnc(-c2ccccc2)o1	-	-	50µM	0	-
CC(C(=O)Nc1ccccn1)N1C(=O)c2ccccc2S1(=O)=O (stereo unspecified)	-	0	0	0	0
O=C(O)c1cc2n(n1)CCN(Cc1ccccc1Cl)C2=O	0	?	0[11.4 µM]	0	50µM
NS(=O)(=O)c1ccc(N/N=C2/CCCCC2C2CCCCC2)c([N+](=O)[O-])c1 (stereo unspecified)	0	10µM	28µM	32µM	?
CC(C)(C)c1cc(/C=N/NC(=O)C[n+]2ccccc2)cc(C(C)(C)C)c1O	0	50.1µM	56.2µM	0	0
CCCNC(=O)C1CCN(S(=O)(=O)c2ccc3nc4c(c(C(=O)O)c3c2)CCCCC4)CC1	0	0	0	0	0
O=C1c2oc3ccc(F)cc3c(=O)c2C(c2ccncc2)N1CCN1CCOCC1 (stereo unspecified)	0	0	-	-	50µM
CCCC1=C(C(=O)OCC)C(c2ccc(N(C)C)cc2)n2ncnc2N1 (stereo unspecified)	0	?	?	0	45µM
COc1ccc(C2c3ccc4ccccc4c3Oc3ncn4nc(Cc5ccccc5)nc4c32)cc1OC (stereo unspecified)	0	0	0	0	7.1µM
CCOC(=O)c1ccc2c(c1)C1C=CCC1C(C(=O)OCC)N2 (stereo unspecified)	44.7µM	44.7µM	?	0	11.2µM
SMILES	Sfp PPTase inh	BAZ2B inh	JMJD2A Tudor inh	HP1b binding inh	G9a block
COC(=O)c1cc(NC(=O)/C=C/c2ccccc2)ccc1O	0	0	-	-	0
COC(=O)c1ccc2c(c1)C(C)(C)C(/C=C/c1ccc(O)cc1)=[N+]2C	44.7µM	28.2µM	50.1µM	?	7.08µM
CCC(=O)N1N=C(c2ccc(C)cc2)CC1c1ccco1 (stereo unspecified)	0	0	0	0	45µM
COC(=O)C1=C(NC(C)=O)CCS1	0	0	0	0	?
Cc1[nH]c2ccc(F)cc2c1CCN(Cc1cccnc1)C(=S)NC(C)(C)C	0	0	0	0	0
Cc1ccc(C(=O)Nn2c(O)c(C=C3N=c4ccccc4=N3)sc2=S)cc1	50µM	0	0	0	0
CC(C)OC(=O)c1c(NC(=O)CCC(=O)O)sc2c1CCCCC2	0	0	0	0	0
COc1cc(O)c(C(C)=O)c(OC)c1	0	-	0	0	-
CC(C)(C)c1ccc(S(=O)(=O)N2CCN(c3nc(-c4cccs4)nc4ccccc34)CC2)cc1	-	-	0	0	-
O=C(Nc1ccc2[nH]c(=S)sc2c1)Nc1ccccc1F	?	?	0	0	44.7µM
C/C(=N\OCC(=O)OCC(=O)N(C)c1ccccc1)c1ccc2c(c1)OCO2	-	79µM	0	0	0[12.7 µM]
O=C(NC1CCCC1)C(c1ccncc1)N(CCCN1CCOCC1)C(=O)c1ccc(-c2ccccc2)[nH]1 (stereo unspecified)	0	0	0	0	?
COc1ccc(N2C(=O)CN=C2Nc2nc(C)cc(C)n2)cc1OC	0	?	79µM	0	0
COc1ccc(CCn2c(=S)[nH]c(=O)c3[nH]cnc32)cc1OC	-	-	0	0	-
CN(C)CCn1c(=S)[nH]c2ccccc2c1=O	?	0	50µM	?	?
COc1ccc(S(=O)(=O)NCc2ccccn2)cc1NC(=O)c1ccccc1C	-	?	1µM	0	0
Cc1nc(NS(=O)(=O)c2ccccc2)sc1C(=O)NN	0	?	0	0	0[12.7 µM]
CCOCC(=O)N1CCC(Cc2ccccc2)CC1	0	0	0[11.4 µM]	0	0
COCCNC(=O)CN(Cc1ccc2c(c1)OCO2)C(=O)CCC(=O)Nc1nccs1	0	0	28µM	0	0
Cc1ccc(S(=O)(=O)Nc2nc(C)c(C(=O)Nc3ccccc3)s2)cc1	0	0	0	0	?
CCOC(=O)C(C(=O)OCC)C(Nc1ccccc1)c1ccccc1 (stereo unspecified)	0	0	0	0	0
CCCCN(C(=O)CCNC(=O)NC12CC3CC(CC(C3)C1)C2)c1c(N)n(CCC)c(=O)[nH]c1=O	-	0	0	0	0[12.7 µM]
O=C(CC(O)CCc1ccccc1)c1ccc(O)cc1 (stereo unspecified)	-	-	0	0	-
N#CC1=C(N)OC2=C(C(=O)CCC2)C1c1cccs1 (stereo unspecified)	0	0	0	0	0
C#CCOCCOCCOCCNc1nc(N2CCN(C(=O)C([C@@H](C)O)n3cc([C@@H](N)CCCCN)nn3)CC2)nc(N2CCN(C(=O)[C@H](CCC(=O)O)n3cc([C@@H](N)[C@H](C)CC)nn3)CC2)n1 (stereo partly specified)	-	-	89µM	0	-
SMILES	Sfp PPTase inh	BAZ2B inh	JMJD2A Tudor inh	HP1b binding inh	G9a block
CN(C)CCCN(C(=O)c1ccc2c(c1)CCCC2)c1nc2ccc(Cl)cc2s1	35µM	?	40µM	0	?
Oc1ccc(/C=N/N2CCCCC2)c(O)c1O	7.9µM	?	8.9µM	0	1.6µM
COc1cccc(C(=O)n2nc(-c3ccco3)nc2NCc2cccs2)c1	-	0	0	0	0
CCc1ccc(-c2c(C)sc(NC(C)=O)c2C(N)=O)cc1	50µM	0	?	0	11µM
CCC1(CC)NC(=O)N(CC(=O)N2N=C(c3ccc(Cl)cc3)CC2c2ccco2)C1=O (stereo unspecified)	0	?	?	0	56µM
Cc1ccc(NC(=O)C2CCCN(S(=O)(=O)c3cnc[nH]3)C2)cc1C (stereo unspecified)	0	0	0	0	0
Cc1nc(S/C(=C/c2ccc(-c3ccc(C(=O)O)cc3)o2)C(=O)O)n[nH]1	14.1µM	10µM	20µM	?	11.2µM
Oc1ccc(/C=N/N2CCOCC2)c(O)c1O	10µM	-	22µM	0	4µM
O=C(N/N=C/c1ccccc1O)c1cc[n+]([O-])cc1	0	20µM	35.5µM	0	0
CC(C)OCCCNc1nc(-c2ccccc2)nc2ccccc12	0	0	0	0	0
O=C(C1CC1)N1CCN(c2ccc(O)cc2)CC1	?	0	79µM	?	25µM
CN(C)S(=O)(=O)c1cccc(C(=O)Nc2n[nH]c(C(F)(F)F)n2)c1	0	0	7.1µM	0	0
